Measured values published in PubChem BioAssay (NCI).
Several values for one entry are separate records, joined by “and”; a condition that tells them apart may be missing. Equal values may be shown once. Compounds without any hit were thinned out: in the full panel of roughly 83,000, 20% have a hit.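 Each cell line was grown in a 96-well plate and treated with one concentration of compound for 48 hours. Values below 10 were considered active.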 Unmarked numbers belong to inactive results. Activity calls are given as the source filed them.

What follows are compounds tested on SN12C renal (assay: NCI-60 one-dose screen, 48 h (100 = growth as untreated, 0 = no growth, -100 = all killed)). Conditions: 10 µM.
Description: Growth inhibition of the SN12C human tumor cell line is measured as a screen for anti-cancer activity. Cells are grown in 96 well plates and exposed to the test compound for 48 hours. Compounds are tested at a single concentration, which is 10^-5 M for most compounds. The reported endpoint is percent growth (GI% or GIPRCNT), where numbers from 0 - 100% represent growth inhibition, and numbers from -100% - 0 represent cell death. For example, a value of 40 represents 60% growth inhibition. A value of 0 means no net growth occurred over the course of the experiment. A value of -40 indicates 40% of cells at the beginning of the experiment died by the end of the experiment. A value of -100 means all cells are dead at the end of the experiment.
NCI-60 Human Tumor Cell Lines Screen was performed using the standard one-dose NCI protocol, which is described in more detail at https://dtp.cancer.gov/discovery_development/nci-60/default.htm.
Compounds with GIPRCNT values below 10 were considered active. Activity score was based on GIPRCNT using the following formula: […]
Score is 0 for GIPRCNT values of 100 or above, 50 for GIPRCNT values of 0, and 100 for GIPRCNT values of -100.

Compound	growth
O=C(O)c1c(Cl)c(Cl)c(Cl)c(Cl)c1-c1c2cc(I)c(=O)c(I)c-2oc2c(I)c(O)c(I)cc12	99.1% and 95.2% and 98.3%
O=C(Nc1cccc(Br)c1)Oc1cccc2cccnc12	99.4%
CN(C)C(=O)c1ccc(SC(=S)NCc2ccccc2)cc1	103%
O=C(Nc1c(Cl)cccc1Cl)Oc1cccc2cccnc12	53.9%
COc1ccc(-c2cscc2N)cc1	71.2%

Same assay, conditions: 10 µM unless noted

Compound	growth
CCC(CC)COC(=O)c1ccc(O)c(O)c1	45.8%
O=C(Oc1cccc2cccnc12)c1ccccc1	86% and 104%
CC1(C)CC([P+](c2ccccc2)(c2ccccc2)c2ccccc2)=NN1	30.4%
C[N+](C)=c1ccc2nc3c(cc(NCCCNc4cc5oc6cc(=[N+](C)C)ccc-6nc5c5ccccc45)c4ccccc43)oc-2c1	-25.5% (active)
O=C1c2ccccc2C(=O)c2sc(Nc3cccc(Cl)c3)nc21	-71.3% (active)
Cc1cc2nc(CS)[nH]c2cc1C	102%
O=C(Nc1ccc(F)cc1)ON=C1CCCCC1	100% [100 µM]
CC(C)c1ccc2nc3ccc(C(=O)NCCN4CCN(c5ccccc5)CC4)cn3c(=O)c2c1	69.9%
CC(C)(C)CC(C)(C)c1ccc(OCCSC(=N)N)cc1	53.7%
COc1ccc(N=N/N=c2\sc3cc(OC)ccc3n2C)cc1	89%
Oc1c(Cl)c2ccccc2c2ccccc12	98.5%
Cn1c2c(c3ccccc31)CCN1C[C@@H]3CCCC[C@H]3C[C@@H]21	32.7%
Cc1ccc2c(ccc3c[n+]4c5ccccc5ccc4n32)c1	5.27% (active)
Oc1c(Cl)cc(Cl)c2cccnc12	57.3%
CCN1/C(=C\c2cc[n+](CC)c3ccccc23)C=Cc2ccccc21	8.57% (active)
C=CCOc1ccc(N=NC(C#N)C#N)cc1	85.7%

Compound	growth
O=C1c2ccccc2C(=O)N1c1ccccc1	97.2%
O=[N+]([O-])c1ccc2c(N=Nc3ccc4ccccc4c3O)c(O)cc(S(=O)(=O)O)c2c1	99.4%
c1ccc2c(c1)Nc1cc3ccccc3cc1N2	54.6%
COc1cc(/C=C/C(C)=O)ccc1O	98.1% and 104%
CC(=O)ON=C1C=CC(=C(C#N)c2ccccc2)C=C1	18%
CC(=O)Nc1cccc2cc(O)ccc12	107% and 94.4% and 97.2%
CCN(CC)CC(C)(C)C(=O)/C=C/c1ccc(Cl)c(Cl)c1	-43.8% (active)
C1=C(c2ccccc2)C(c2ccc(OCCN3CCCCC3)cc2)Oc2ccccc21 (stereo unspecified)	55.3%
Oc1c(Br)c(Br)c(O)c(Br)c1Br	113%
O=C(Nc1cccc(Br)c1)Oc1ccc(Cl)c2cccnc12	44.7% [100 µM]
CCCCCC(CCCCC)C(=O)O	98.8%
Cc1ccnc2c1ccc1c(C)ccnc12	15.6%
O=C1c2ccccc2C(=O)c2sc(Nc3ccc(Cl)cc3)nc21	-80.3% (active)
S=C(N/N=C/c1ccccn1)Nc1ccccn1	33.7%
Cc1cc(C(C)(CC(C)C)c2ccc(O)c(C)c2)ccc1O	85.6%

Same assay, conditions: 100 µM

Compound	growth
O=C(O)c1c(Cl)c(Cl)c(Cl)c(Cl)c1-c1c2cc(I)c(=O)c(I)c-2oc2c(I)c(O)c(I)cc12	2.38% (active)
O=C(Nc1cccc(Br)c1)Oc1cccc2cccnc12	-26.1% (active)
CN(C)C(=O)c1ccc(SC(=S)NCc2ccccc2)cc1	-15.4% (active)
O=C(Nc1c(Cl)cccc1Cl)Oc1cccc2cccnc12	33.1%
COc1ccc(-c2cscc2N)cc1	55.1%
